Eight compounds from PubChem BioAssay (EPA / NIEHS) can be followed below.

What is called AC50 is the concentration giving half of the maximal activity seen.

Records with an inconclusive call do not appear. Calls of active or inactive are those of the source. How the source made its calls, unless noted: active means hit-call score of the fitted dose curve at least 0.9, where 1 is the maximum; inactive means score below 0.9.

Assay [1] is described as follows: ACEA_ER_80hr: ACEA Biosciences xCELLigence Real-Time Cell Analysis on Estrogen Receptor Agonism for Proliferation (AID 2282667; active means hit-call score of the fitted dose curve at least 0.9, where 1 is the maximum). The conditions noted are these: T47D proliferation, impedance (xCELLigence), 80 h. A digest of the protocol: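 Cell-growth kinetics were measured by impedance in T47D cells treated continuously with compound (top 100 uM final, 1:4 steps, 8 points). Activity at 80 h was scored as signal gain over the DMSO baseline.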

A short description of assay [2]: APR_HepG2_NuclearSize_24hr: Apredica 24-hour HepG2 Assay for Nuclear Size (AID 2282907). The conditions noted are these: high-content imaging, actives raise or lower the signal. The gist of the method:
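Compounds in DMSO (final 0.5%) were added to human HepG2 hepatoma cells at ten concentrations up to 200 uM for 24 hr. Fixed nuclei were stained with Hoechst 33342, and nuclear diameter was quantified from automated images.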

Assay [3] is described as follows: APR_HepG2_CellLoss_24hr: Apredica 24-hour HepG2 Assay for Cell Loss (AID 2282908).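 On AC50: fit in both directions so a hit may be cell loss or gain.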 The conditions noted are these: high-content imaging. The gist of the method: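 Cell number is quantified by fluorescence imaging of Hoechst 33342-stained nuclei following dosing at 0.39–200 uM in 0.5% DMSO. Curves are fitted in both directions from the DMSO baseline.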
The nature of assay [4]: APR_HepG2_MitoticArrest_24hr: Apredica 24-hour HepG2 Assay for Mitotic Arrest (AID 2282910). Conditions: high-content imaging, actives raise or lower the signal. The gist of the method:
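Compounds are dosed onto HepG2 cells across ten concentrations up to 200 uM for 24 hr. Cells are then fixed in 3.7% formaldehyde, permeabilised, and labelled for phospho-histone H3 and nuclei; images are scored by cell cycle analysis and fitted bidirectionally relative to DMSO.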

A short description of assay [5]: APR_HepG2_MitoMembPot_24hr: Apredica 24-hour HepG2 Assay for Mitochondrial Membrane Potential (AID 2282911). The conditions noted are these: imaging, actives raise or lower the signal. A digest of the protocol: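 Human hepatoma HepG2 cultures received ten compound concentrations up to 200 uM for 24 hr. Membrane-potential dye signal, captured by automated fluorescence microscopy, was scored for gain or loss against DMSO controls.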

Assay [6] in a line: APR_HepG2_MitoMass_24hr: Apredica 24-hour HepG2 Assay for Mitochondrial Mass (AID 2282912). The conditions noted are these: high-content imaging, actives raise or lower the signal. A digest of the protocol:
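The liver line HepG2 was dosed in duplicate across a 0.39–200 uM series, with final DMSO held at 0.5% v/v, and harvested at 24 hr. High-content imaging measured mitochondrial dye staining.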

A short description of assay [7]: APR_HepG2_p53Act_24hr: Apredica 24-hour HepG2 Assay for p53 Activation (AID 2282913).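 Further: p53 protein immunofluorescence averaged per cell in HepG2 with Hoechst nuclei.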 Conditions: high-content imaging, actives raise or lower the signal. A digest of the protocol:
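Automated fluorescence imaging quantifies p53 immunostaining in HepG2 cells after a 24 hr exposure (0.39–200 uM, duplicate, 0.5% DMSO). Nuclei are located by Hoechst 33342 staining.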

Assay [8] is described as follows: APR_HepG2_CellCycleArrest_72hr: Apredica 72-hour HepG2 Assay for Cell Cycle Arrest (AID 2282914). The conditions noted are these: high-content imaging, actives raise or lower the signal. The gist of the method:
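Cell cycle arrest in HepG2 was scored from nuclear DNA content after 72 hr compound treatment (0.39–200 uM). Activity, either gain or loss, was fitted against the DMSO baseline.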

Assay [9] can be described thus: APR_HepG2_CellLoss_72hr: Apredica 72-hour HepG2 Assay for Cell Loss (AID 2282915). Conditions: high-content imaging. The gist of the method:
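Cell number comes from Hoechst 33342-labelled nuclei, imaged at 20x after 3.7% formaldehyde fixation. Dosing was 0.39–200 uM, ten concentrations in duplicate, 0.5% DMSO final, for 72 h. Bidirectional fit relative to DMSO baseline.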

The nature of assay [10]: APR_HepG2_P-H2AX_72hr: Apredica 72-hour HepG2 Assay for H2AX Phosphorylation (AID 2282916).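 Further: phospho-histone H2A.x immunostain intensity per cell marking DNA damage.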 Conditions: imaging, actives raise or lower the signal. The gist of the method:
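Following 72 hr treatment with 0.39–200 uM compound, HepG2 cells were formaldehyde-fixed, permeabilized and stained for phospho-H2A.x; signal was measured by high-content imaging and fitted bidirectionally against DMSO controls.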

Assay [11] is described as follows: APR_HepG2_MitoMembPot_72hr: Apredica 72-hour HepG2 Assay for Mitochondrial Membrane Potential (AID 2282917). Conditions: imaging, actives raise or lower the signal. The gist of the method: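 Membrane potential read by MitoTracker Red CMXRos (250 nM, 30 min, pre-fixation) fluorescence imaging of HepG2 after 72 hr exposure. Ten concentrations, 0.39–200 uM, duplicate wells, 0.5% DMSO; fitted in both directions against DMSO baseline.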

The nature of assay [12]: APR_HepG2_MitoticArrest_72hr: Apredica 72-hour HepG2 Assay for Mitotic Arrest (AID 2282918). The conditions noted are these: high-content imaging, actives raise or lower the signal. The gist of the method: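 Mitotic arrest in HepG2 is scored from phospho-histone H3 staining after 72 hr dosing across 0.39–200 uM, with DMSO at 0.5% v/v. Nuclei are identified by Hoechst 33342 and fluorescence intensity is quantified per cell.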

Assay [13] can be described thus: APR_HepG2_MicrotubuleCSK_72hr: Apredica 72-hour HepG2 Assay for Microtubule CSK Stabilty (AID 2282919). The conditions noted are these: HepG2 microtubule cytoskeleton, high-content imaging, actives raise or lower the signal. A digest of the protocol:
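Read-out is tubulin fluorescence intensity from high-content imaging of HepG2 cells, with nuclei identified by Hoechst 33342. Treatment lasts 72 h at 0.39–200 uM, and curves are fitted bidirectionally against the DMSO negative control.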

Assay [14] in a line: APR_HepG2_P-H2AX_24hr: Apredica 24-hour HepG2 Assay for H2AX Phosphorylation (AID 2282920). The conditions noted are these: high-content imaging, actives raise or lower the signal. The gist of the method: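 Signal comes from a FITC-labeled secondary detecting phospho-histone H2A.x in fixed HepG2 cells, quantified by automated imaging at 20x. Dosing ran 24 hr across 0.39–200 uM with 0.5% v/v DMSO.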

The nature of assay [15]: APR_HepG2_StressKinase_72hr: Apredica 72-hour HepG2 Assay for Stress Kinase (AID 2282921). Conditions: HepG2 stress kinase (phospho-c-Jun) imaging, actives raise or lower the signal. A digest of the protocol:
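Fluorescence intensity of Cy3-tagged anti-phospho-c-Jun antibody, quantified per cell from Hoechst-defined nuclei across six images per well, served as the read-out following 72 h exposure (0.39–200 uM, 0.5% v/v DMSO).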

Assay [16] in a line: APR_HepG2_StressKinase_24hr: Apredica 24-hour HepG2 Assay for Stress Kinase (AID 2282922). Conditions: HepG2 stress kinase (phospho-c-Jun) imaging, actives raise or lower the signal. A digest of the protocol:
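HepG2, 24 hr dosing, 0.39–200 uM in duplicate, 0.5% DMSO; formaldehyde fix (3.7%), 0.5% Triton X-100; anti-phospho-c-Jun + Cy3 secondary, Hoechst counterstain; ArrayScan imaging; bidirectional curve fit vs DMSO baseline.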

Assay [17] is described as follows: APR_HepG2_MitoMass_72hr: Apredica 72-hour HepG2 Assay for Mitochondrial Mass (AID 2282924).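 Further: MitoTracker Red CMXRos stain intensity per cell imaged as mitochondrial mass.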 The conditions noted are these: high-content imaging, actives raise or lower the signal. A digest of the protocol: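 HepG2, 72 hr cmpd, 10 conc 0.39–200 uM in dup, DMSO 0.5% v/v. MitoTracker Red CMXRos 250 nM 30 min pre-fix; formaldehyde 3.7% fix 30 min RT. HCS imaging, gain/loss fit vs DMSO.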

Assay [18] can be described thus: APR_HepG2_NuclearSize_72hr: Apredica 72-hour HepG2 Assay for Nuclear Size (AID 2282925). The conditions noted are these: high-content imaging, actives raise or lower the signal. The gist of the method: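 HepG2; cpd 0.39–200 uM, 10 conc, duplicate; 72 h; DMSO 0.5% v/v; fix 3.7% formaldehyde 30 min RT; Triton permeabilization; Hoechst 2 ug/mL; HCS imaging 20x; nuclear diameter; gain/loss fit vs DMSO.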

`Cn1c(=O)c2[nH]cnc2n(C)c1=O`: the result in [1], in assay [2], in assay [3], in [4], in assay [5] and in assay [6] was inactive. In addition, the outcome in [7], in [8], in assay [9], in [10], in assay [11] and in assay [12] was inactive. Further, the outcome in assay [13], in assay [14], in [15], in [16], in assay [17] and in assay [18] was inactive.

Consider `NC(=O)N1c2ccccc2C=Cc2ccccc21`, for which, in assay [1], the half-maximal activity concentration (AC50) was 69.5 µM (active). The outcome in assay [2], in assay [3], in assay [4], in assay [5], in [6] and in assay [8] was inactive. For the same compound, the compound was classed as inactive in assay [9], in assay [10], in [11], in assay [12], in assay [13] and in assay [14]. The compound was called inactive in [15], in assay [16], in assay [17] and in [18].

As for `C=CCc1cc(S(=O)(=O)c2ccc(O)c(CC=C)c2)ccc1O`, the compound was classed as inactive in [1], in [2], in [5], in assay [11], in assay [13] and in assay [15]. In addition, in assay [16], the compound was classed as inactive. Besides, the AC50 was 97.8 µM (active) in assay [3]; 51.5 µM (active) in assay [4]; 52.7 µM (active) in assay [6]; 33.7 µM (active) in assay [8]; 73.2 µM (active) in assay [9]; 53.2 µM (active) in [10]. Also, the concentration at half-maximal activity (AC50) in assay [12] is 71.3 µM (active); in assay [14] it was 77.5 µM (active); in [17], 58.5 µM (active); in assay [18] it was 79.1 µM (active).

For `CCCCCCCCCCCCCCO`, the compound was classed as inactive in assay [1], in assay [2], in [5], in [11], in assay [15] and in assay [16]. Also, the outcome in [17] and in assay [18] was inactive. Also, the AC50 was 98.1 µM (active) in [3]; 99.3 µM (active) in [4]; 106 µM (active) in [6]; 95.8 µM (active) in assay [7]; 100 µM (active) in assay [8]; 106 µM (active) in assay [9]. In addition, the AC50 in [10] was 98.6 µM (active); in assay [13] it was 114 µM (active); in assay [14], 101 µM (active).

With `CC[C@H](C)C(=O)O[C@H]1C[C@H](O)C=C2C=C[C@H](C)[C@H](CC[C@@H](O)C[C@@H](O)CC(=O)O)[C@H]21`, the result in assay [1], in assay [2], in [3], in assay [4], in assay [5] and in assay [6] was inactive. The compound was classed as inactive in assay [8], in assay [9], in assay [10], in [11], in [13] and in assay [14]. The compound was classed as inactive in [15], in assay [16], in assay [17] and in assay [18].

As for `O=S(=O)(O)c1ccc(N=Nc2c(O)ccc3cc(S(=O)(=O)O)ccc23)cc1`, the compound was called inactive in assay [1], in assay [2], in assay [3], in [4], in [5] and in assay [6]. The outcome in assay [8], in [9], in assay [10], in [11], in assay [13] and in assay [14] was inactive. The outcome in assay [15], in assay [16], in assay [17] and in assay [18] was inactive.

On to `CNC(C)=O`, for which the outcome in [1], in [2], in [3], in [4], in assay [5] and in assay [6] was inactive. For the same compound, the compound was called inactive in [8], in [9], in [10], in [11], in assay [13] and in [14]. For the same compound, the call in [15], in assay [16], in assay [17] and in [18] was inactive.

Consider `O=S1(=O)CCCO1`, for which the call in assay [1], in assay [2], in assay [3], in assay [4], in assay [5] and in assay [6] was inactive. Moreover, the compound was classed as inactive in [7], in [8], in assay [9], in [10], in assay [11] and in assay [12]. The result in assay [13], in [14], in [15], in assay [16], in [17] and in assay [18] was inactive.
